# Assay results taken from PubChem BioAssay AID2275 (Broad Institute, 2010).
# Screen size: about 30,000 compounds; about 190 (0.63%) were called active. Cut-off read from the data, not from the text of the source: active = viability loss activity score above about 50%; inconclusive = no clear call, values can overlap the other calls; inactive = below about 35%. Shown is part of a subset that was picked to be rich in actives.
# Test: BJeLR cell viability loss, primary screen, luminescence, CellTiterGlo ATP (AID 2275);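 note: higher score means fewer live cells and less ATP luminescence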
# Details: BJeLR fibroblasts viability, 48 h, active compounds read high, HRASV12, hTERT and SV40 LT/ST transformed, concentration not given here
row,Compound,viability loss activity score
1,CC(C)(C)NC(=S)N1CCn2cccc2C1c1ccccc1F (centres undefined),-3.87% (inactive)
2,CCOC(=O)C1CCN(S(=O)(=O)c2ccc(N3C(=O)CC4(CCCC4)C3=O)c(Cl)c2)CC1,1.47% (inactive)
3,CC(=O)NC(c1ccccc1)c1ccc2cccnc2c1O (centres undefined),76.4% (active)
4,CC(=O)NN1C(=O)c2ccccc2NC1c1ccccc1 (centres undefined),-1.21% (inactive)
5,Cc1ccccc1NCC(=O)NN,-2.54% (inactive)
6,Cc1cc(Sc2nnc(C)s2)c2ccccc2n1,34.4% (inactive)
7,Cc1cc(C)c2c(c1)CC(C)(C)c1[nH]c(-c3ccccc3)nc1-2,-0.635% (inactive)
8,CCc1ccc(NC(=O)c2sc3[nH]c(=O)c(C(=O)O)cc3c2N)cc1,-3.87% (inactive)
9,CCS(=O)(=O)C(=C(Nc1ccccc1)Nc1ccccc1)S(=O)(=O)CC,21.6% (inactive)
10,S=C(Nc1cccc(Cl)c1)N1CCCN(Cc2ccccc2Cl)C1,-1.27% (inactive)
11,C[C@@H]1CN([C@H](C)CO)C(=O)c2cccc(NS(=O)(=O)c3ccc(F)cc3)c2O[C@@H]1CN(C)C(=O)Nc1ccc(F)cc1,3.97% (inactive)
12,Cc1ccc(S(=O)(=O)N(C)C[C@@H]2Oc3c(NC(=O)NC(C)C)cccc3C(=O)N([C@H](C)CO)C[C@H]2C)cc1,0.297% (inactive)
13,CC(=O)Oc1ccc(N(C(C)=O)S(=O)(=O)c2ccc(Cl)cc2)cc1,-1.22% (inactive)
14,COc1ccc(NC(=S)N2CCCC(c3ccccc3)=N2)cc1,-2.21% (inactive)
15,Cc1noc(C)c1S(=O)(=O)Nc1ccc2c(c1)C(=O)N([C@@H](C)CO)C[C@H](C)[C@H](CN(C)Cc1ccc(C(=O)Nc3ccccc3N)cc1)O2,6.72% (inactive)
16,CC1=C(C(=O)OCc2ccccc2)OC(N)=C(C#N)C1c1ccc(F)cc1 (centres undefined),1.52% (inactive)
17,COC(OC)c1nc(SCC(=O)Nc2ccc(C(C)C)cc2)ncc1C(=O)O,-6.58% (inactive)
18,NNC(=O)CN1C(c2ccc(Cl)cc2)=Nc2ccc(Cl)cc2C1c1ccccc1 (centres undefined),4.53% (inactive)
19,O=C(Oc1ccc(Br)cc1)c1ccco1,-1.65% (inactive)
20,Cc1cccc(C)c1N=C1Oc2ccccc2NC1(C)c1ccccn1 (centres undefined),-0.212% (inactive)
21,Cc1ccc(CN2CCSc3ccc(C(=O)Nc4ccc(F)cc4)cc32)cc1,0.172% (inactive)
22,Cc1ccc(N2C(=O)c3oc4cc(C)c(C)cc4c(=O)c3C2c2ccc(O)cc2)nc1 (centres undefined),-1.21% (inactive)
23,COc1ccc(C(=O)NCc2cc3cc(Cl)ccc3[nH]2)cc1COc1ccccc1Cl,13.4% (inactive)
24,CC(C)c1ccc(NC(=O)c2ccc(NS(=O)(=O)c3cccs3)cc2)cc1,11.3% (inactive)
25,CCOC(=O)N1CCN(C(=O)CSc2ncnc3c2nnn3Cc2ccc(F)cc2)CC1,-1.44% (inactive)
26,O=C(NCCCN1CCCC1)c1cc(-c2ccncc2)nc2ccccc12,3.5% (inactive)
27,C/C=C(/C)C(=O)O[C@H]1CC(C)(C)C[C@H]2C3=CCC4[C@@]5(C)CC[C@H](O[C@@H]6O[C@H](C(=O)O)[C@@H](O[C@@H]7O[C@H](CO)[C@H](O)[C@H](O)[C@H]7O[C@@H]7O[C@H](CO)[C@@H](O)[C@H](O)[C@H]7O)[C@H](O)[C@H]6O[C@@H]6O[C@@H](C)[C@H](O)[C@@H](O)[C@H]6O)C(C)(C)C5CC[C@@]4(C)[C@]3(C)[C@@H](OC(C)=O)[C@@H](O)[C@@]12COC(C)=O (some centres undefined),72.5% (active)

row,Compound,viability loss activity score
1,Cc1ccc(S(=O)(=O)Nc2ccc3c(c2)C(=O)N([C@H](C)CO)C[C@H](C)[C@H](CN(C)S(C)(=O)=O)O3)cc1,0.992% (inactive)
2,CC1CCCCN1C(=O)CSc1nc(-c2ccccc2)cc(C(F)(F)F)n1 (centres undefined),-1.5% (inactive)
3,Cc1ccc(S(=O)(=O)N2CCCC2)cc1-c1nnc2c3ccccc3c(C)nn12,2.21% (inactive)
4,C[C@@H]1CN([C@H](C)CO)C(=O)c2cc(NS(=O)(=O)c3cccs3)ccc2O[C@@H]1CN(C)Cc1ccc(C(F)(F)F)cc1,0.614% (inactive)
5,O=c1cc(N2CCN(c3ccccc3)CC2)[nH]c(=O)n1-c1ccc(Cl)cc1,2.58% (inactive)
6,CN(C)c1ccc(C2CC(c3ccc(Br)cc3)=NN2S(C)(=O)=O)cc1 (centres undefined),6.95% (inactive)
7,C=CCC(c1cc(Cl)ccc1N)S(=O)(=O)c1ccc(C)cc1 (centres undefined),0.759% (inactive)
8,Cc1ccc2oc(=O)c3cc(C(=O)NC4CCCC4)sc3c2c1,4.55% (inactive)
9,O=C(CSc1ccc(Cl)cc1)N1CCc2ccccc21,8.93% (inactive)
10,COC(=O)C1=C(N)Oc2cc(C)oc(=O)c2C1c1cccnc1 (centres undefined),-1.16% (inactive)
11,O=C(NC1CCCCC1)C1CCC(CNS(=O)(=O)c2ccccc2)CC1 (centres undefined),6.1% (inactive)
12,CCOc1cc(-c2cc(C)c3c(ccc4ccccc43)n2)ccc1O,-1.76% (inactive)
13,O=C(Nc1cccc(-c2nc3ccccc3o2)c1)c1cccc(OCc2ccccc2)c1,10.7% (inactive)
14,COC(Cn1c(SCC(=O)c2cccc(C(F)(F)F)c2)nnc1-c1ccc(Cl)cc1)OC,2.18% (inactive)
15,COc1ccc(Cn2c(=O)oc3ccccc32)cc1,-1.69% (inactive)
16,Cc1ccc(NC2CCCCC2NS(=O)(=O)c2ccccc2)cc1 (centres undefined),8.06% (inactive)
17,C=C1SC(Nc2ccc(C)cc2)=NC1(C)C,0.0102% (inactive)
18,CC(C)(C)c1nc(=S)[nH][nH]1,-5.55% (inactive)
19,N/C(C[n+]1ccccc1)=N\O,-4.49% (inactive)
20,COCCn1cc(C(=O)NC2CCCCCC2)c2c3ccccc3n(C)c2c1=O,2.88% (inactive)
21,O=C1CC(c2ccc(F)cc2)CC(O)=C1C=NCCN1CCN(C(=S)Nc2ccccc2)CC1 (centres undefined),8.57% (inactive)
22,C=CCNC(=O)/C=C/c1ccc(C(C)C)cc1,-1.64% (inactive)
23,Cc1c(C(=O)OC2CCCC2)[nH]c2c1C(=O)CCC2,-0.399% (inactive)
24,COc1cc(S(=O)(=O)N2CCCCCCC2)ccc1-n1cnnn1,-2.51% (inactive)
25,CCOC(=O)c1cc(-c2ccc(C)cc2)n(CC(=O)NCC2CCCO2)c1C (centres undefined),-1.7% (inactive)
26,COc1ccc(NS(=O)(=O)c2ccc3c(c2)OCC(=O)N3)cc1,3.85% (inactive)
27,COc1ccc(-c2coc3c(C)c4oc(=O)c5cc(OC)ccc5c4cc23)cc1,-3.61% (inactive)
